Data taken from PubChem BioAssay (EPA / NIEHS).
Calls of active or inactive are those of the source. How the source made its calls: active means hit-call score of the fitted dose curve at least 0.9, where 1 is the maximum; inactive means score below 0.9.

Legend:
[1] = ATG_CRE_CIS: Attagene CIS-FACTORIAL HepG2 Assay for human cAMP Responsive Element (CRE) binding protein 3 (AID 2282926); details: HepG2 CRE cis-reporter, Attagene multiplexed mRNA; actives raise or lower the signal
Summary of the method: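 Assay format: transient reporter transfection of HepG2, 24 h treatment, total RNA isolation with DNase I step. Reporter abundance read by fluorescence after PCR and capillary separation; DMSO-normalised gain or loss fitting.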

[2] = biological target: CCAAT/enhancer-binding protein beta (Homo sapiens) (UniProt P17676); assay: ATG_C_EBP_CIS: Attagene CIS-FACTORIAL HepG2 Assay for human CCAAT/Enhancer Binding Protein (C/EBP) beta (AID 2282927); details: HepG2 Attagene cis-factorial transcription factor reporter; actives raise or lower the signal
Summary of the method: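 HepG2 transiently transfected with multiplexed reporter units under cis-regulatory promoters reporting endogenous C/EBPb activity. After 24 h exposure, reporter mRNA assayed by RT-PCR, fluorescent labelling, HpaI digestion and capillary electrophoresis; bidirectional fitting versus DMSO.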

[3] = biological target: Aryl hydrocarbon receptor (Homo sapiens) (UniProt P35869); assay: ATG_Ahr_CIS: Attagene CIS-FACTORIAL HepG2 Assay for human Aryl Hydrocarbon Receptor (Ahr) (AID 2282930); details: HepG2 AhR cis-factorial reporter transcription; actives raise or lower the signal
Summary of the method: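 HepG2 cells transiently transfected with cis-element-driven multiplexed reporter units; endogenous AhR activity read as reporter mRNA 24 h after dosing, via RT-PCR, 6-FAM labelling, HpaI digestion and capillary electrophoresis. Bidirectional fit relative to DMSO.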

[4] = ATG_AP_1_CIS: Attagene CIS-FACTORIAL HepG2 Assay for human Activator Protein 1 (AP-1) (AID 2282931); details: HepG2 Attagene cis-factorial AP-1 reporter mRNA; actives raise or lower the signal
Summary of the method: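 Multiplexed HepG2 reporter assay, 24 h dosing. mRNA induction detected by RT-PCR plus capillary electrophoresis. Activity fitted in both directions against DMSO.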

[5] = ATG_AP_2_CIS: Attagene CIS-FACTORIAL HepG2 Assay for human Activator Protein 2 (AP-2) (AID 2282932); details: HepG2 AP-2 cis-reporter, Attagene transcription factor profiling; actives raise or lower the signal
Summary of the method: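 Read-out: fluorescent reporter mRNA via RT-PCR and capillary electrophoresis, 24 h post-dose in transiently transfected HepG2. Endogenous factors drive cis-promoter reporters; gain or loss of signal fitted bidirectionally against DMSO.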

[6] = biological target: Retinoic acid receptor alpha (Homo sapiens) (UniProt P10276); assay: ATG_DR5_RAR_CIS: Attagene CIS-FACTORIAL HepG2 Assay for human Retinoic Acid Receptor Alpha (RARE), DR5 submotif (AID 2282934); details: HepG2 Attagene cis-factorial RARE DR5 reporter, mRNA; actives raise or lower the signal;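 on AC50: reporter responds to endogenous RAR alpha beta and gamma in HepG2 not RARA alone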
Summary of the method: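 HepG2 cells transiently transfected with multiplexed reporter units; DR5 cis-element drives reporter through endogenous transcription factors. After 24 h dosing, reporter mRNA quantified by RT-PCR, fluorescent labeling, HpaI digestion and capillary electrophoresis; bidirectional fitting versus DMSO.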

[7] = biological target: Transcription factor E2F1 (Homo sapiens) (UniProt Q01094); assay: ATG_E2F_CIS: Attagene CIS-FACTORIAL HepG2 Assay for human E2F Transcription Factor 1 (AID 2282935); details: HepG2 Attagene cis-reporter, E2F reporter RNA transcripts; actives raise or lower the signal
Summary of the method: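 Transient MRTU transfection of HepG2; 24 h compound exposure; RNA → oligo(dT) RT → PCR → FAM label → HpaI cut → CE fluorescence. Gain/loss of signal fit against DMSO.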

[8] = ATG_E_Box_CIS: Attagene CIS-FACTORIAL HepG2 Assay for human Enhancer Box (E-box) (AID 2282936); details: HepG2 E-box cis-reporter transcription, actives raise or lower the signal
Summary of the method: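 Transiently transfected HepG2, endogenous TF-driven reporters, 24 h dosing. Readout: RT-PCR plus capillary electrophoresis of fluorescent reporter fragments. Gain or loss of signal fitted bidirectionally against DMSO baseline.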

[9] = ATG_M_61_CIS: Attagene CIS-FACTORIAL HepG2 Assay for M61 Transcription Factor (Internal Marker) (AID 2282937); details: HepG2 Attagene CIS-FACTORIAL M61 internal marker reporter; actives raise or lower the signal
Summary of the method: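 Endogenous transcription factor activity in HepG2 is read through transiently transfected cis-element reporter units. After 24 h dosing, RNA undergoes reverse transcription, PCR and primer extension with 6-FAM before capillary electrophoresis; DMSO-referenced bidirectional fit.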

[10] = ATG_EGR_CIS: Attagene CIS-FACTORIAL HepG2 Assay for human Early Growth Response 1 (EGR1) (AID 2282938); details: HepG2 Attagene CIS-FACTORIAL EGR reporter mRNA; actives raise or lower the signal
Summary of the method: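 Activity is taken as induction or loss of reporter mRNA versus DMSO, fitted bidirectionally. Transcripts from cis-regulated reporter units in transiently transfected HepG2 were measured after 24 h by RT-PCR with capillary electrophoresis.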

[11] = ATG_M_19_CIS: Attagene CIS-FACTORIAL HepG2 Assay for M19 Transcription Factor (Internal Marker) (AID 2282939); details: HepG2 Attagene CIS-FACTORIAL M19 internal marker reporter; actives raise or lower the signal
Summary of the method: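 HepG2 cells transiently transfected with cis-regulated multiple reporter transcription units were dosed for 24 h; reporter mRNA was quantified by RT-PCR, 6-FAM primer-extension labelling, HpaI digestion and capillary electrophoresis, with bidirectional fitting against DMSO baseline.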

[12] = ATG_Ets_CIS: Attagene CIS-FACTORIAL HepG2 Assay for human Erythroblast Transformation Specific (ETS) (AID 2282941); details: HepG2 ETS cis-reporter transcription, actives raise or lower the signal
Summary of the method: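 RT-PCR/capillary electrophoresis fluorescence read-out of reporter mRNA; HepG2 transient multi-reporter transfection; 24 h compound exposure; gain or loss of signal fitted bidirectionally relative to DMSO.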

[13] = ATG_FoxO_CIS: Attagene CIS-FACTORIAL HepG2 Assay for human Forkhead box O (FoxO) (AID 2282943); details: HepG2 Attagene cis-reporter, FoxO element, mRNA; actives raise or lower the signal
Summary of the method: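 HepG2 cells transiently transfected with cis-element-driven reporter units report endogenous FoxO activity. After 24 h chemical exposure, reporter mRNA quantified by RT-PCR, fluorescent labeling, HpaI digestion and capillary electrophoresis; bidirectional fit versus DMSO.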

[14] = ATG_GATA_CIS: Attagene CIS-FACTORIAL HepG2 Assay for human GATA Binding Protein (AID 2282944); details: HepG2 GATA cis-element reporter, Attagene multiplex mRNA; actives raise or lower the signal
Summary of the method: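 HepG2 cells transiently transfected with multiplexed cis-element reporter units reflecting endogenous transcription factor activity; reporter mRNA measured after 24 h dosing by RT-PCR, 6-FAM labeling, HpaI digestion and capillary electrophoresis. Bidirectional fitting versus DMSO baseline.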

[15] = ATG_GLI_CIS: Attagene CIS-FACTORIAL HepG2 Assay for human Zinc Finger Protein GLI1 (AID 2282945); details: HepG2, Attagene cis-factorial reporter mRNA, GLI element; actives raise or lower the signal
Summary of the method: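 Transiently transfected HepG2 cells report endogenous transcription factor activity via cis-element-driven reporter units. After 24 h compound exposure, reporter mRNA was measured by RT-PCR with capillary electrophoresis; bidirectional fitting against DMSO baseline.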

[16] = ATG_DR4_LXR_CIS: Attagene CIS-FACTORIAL HepG2 Assay for human Liver X Receptor (LXR), DR4 submotif (AID 2282929); details: HepG2 Attagene DR4 cis-reporter, mRNA transcription; actives raise or lower the signal
Summary of the method: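 Fluorescence intensity of labelled reporter cDNA fragments, separated by capillary electrophoresis, gives the signal. HepG2 cells bearing cis-regulated reporter constructs were treated 24 h; activity fitted bidirectionally relative to DMSO negative control.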

[17] = biological target: Hepatocyte nuclear factor 3-beta (Homo sapiens) (UniProt Q9Y261); assay: ATG_FoxA2_CIS: Attagene CIS-FACTORIAL HepG2 Assay for human Forkhead box A2 (FOXA2) (AID 2282942); details: HepG2 cis-reporter transcription factor activity, 24 h; actives raise or lower the signal
Summary of the method: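 Reporter transcript induction is measured by fluorescence after capillary electrophoresis of RT-PCR products from HepG2 cells exposed 24 h. Cis-regulated reporter units report endogenous factor activity; curves fitted both directions against DMSO.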

[18] = ATG_BRE_CIS: Attagene CIS-FACTORIAL HepG2 Assay for human Bone Morphogenetic Protein (BMP) Response Element (BRE) (AID 2282933); details: HepG2 BMP response element reporter, Attagene transcription factor profiling; actives raise or lower the signal
Summary of the method: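 HepG2 cells transiently transfected with multiplexed cis-element reporter units were dosed with chemical for 24 h. Reporter mRNA was measured by RT-PCR with fluorescent labelling, HpaI digestion and capillary electrophoresis; bidirectional fitting relative to DMSO.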

Measured: AC50

Aryl hydrocarbon receptor (Homo sapiens), sequence (P35869 whole entry, looked up): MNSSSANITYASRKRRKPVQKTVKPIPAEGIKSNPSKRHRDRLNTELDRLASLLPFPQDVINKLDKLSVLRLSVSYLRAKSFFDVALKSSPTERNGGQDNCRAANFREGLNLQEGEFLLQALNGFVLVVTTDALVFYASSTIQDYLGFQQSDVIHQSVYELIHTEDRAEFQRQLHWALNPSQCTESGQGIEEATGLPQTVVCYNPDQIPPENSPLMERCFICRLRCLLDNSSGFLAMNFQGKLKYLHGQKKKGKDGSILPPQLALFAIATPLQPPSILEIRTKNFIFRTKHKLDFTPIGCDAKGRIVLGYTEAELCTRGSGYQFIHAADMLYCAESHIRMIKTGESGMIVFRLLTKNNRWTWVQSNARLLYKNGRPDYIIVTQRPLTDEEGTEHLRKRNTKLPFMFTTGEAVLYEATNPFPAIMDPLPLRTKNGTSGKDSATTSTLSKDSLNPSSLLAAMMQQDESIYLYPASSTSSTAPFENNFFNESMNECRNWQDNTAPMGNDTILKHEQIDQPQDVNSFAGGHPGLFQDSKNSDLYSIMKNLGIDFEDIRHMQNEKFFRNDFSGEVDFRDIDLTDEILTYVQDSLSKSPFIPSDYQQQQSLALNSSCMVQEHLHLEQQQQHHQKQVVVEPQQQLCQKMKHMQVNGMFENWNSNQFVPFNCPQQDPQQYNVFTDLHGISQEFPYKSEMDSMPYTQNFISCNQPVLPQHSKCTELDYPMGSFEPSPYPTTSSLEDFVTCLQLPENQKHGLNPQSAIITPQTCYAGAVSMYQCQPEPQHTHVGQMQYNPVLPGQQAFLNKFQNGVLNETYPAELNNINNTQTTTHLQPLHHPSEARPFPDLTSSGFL
CCAAT/enhancer-binding protein beta (Homo sapiens), sequence (P17676 whole entry, looked up): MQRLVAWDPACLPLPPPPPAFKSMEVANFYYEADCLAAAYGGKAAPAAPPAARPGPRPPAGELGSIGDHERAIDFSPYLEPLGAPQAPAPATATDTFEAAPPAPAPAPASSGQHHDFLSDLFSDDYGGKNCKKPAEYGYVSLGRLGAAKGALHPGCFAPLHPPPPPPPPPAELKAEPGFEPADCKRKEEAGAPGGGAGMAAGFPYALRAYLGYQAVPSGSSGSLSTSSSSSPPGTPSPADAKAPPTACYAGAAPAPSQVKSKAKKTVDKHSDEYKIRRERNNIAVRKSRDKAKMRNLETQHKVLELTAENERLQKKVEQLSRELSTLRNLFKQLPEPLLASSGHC
Transcription factor E2F1 (Homo sapiens), sequence (Q01094 whole entry, looked up): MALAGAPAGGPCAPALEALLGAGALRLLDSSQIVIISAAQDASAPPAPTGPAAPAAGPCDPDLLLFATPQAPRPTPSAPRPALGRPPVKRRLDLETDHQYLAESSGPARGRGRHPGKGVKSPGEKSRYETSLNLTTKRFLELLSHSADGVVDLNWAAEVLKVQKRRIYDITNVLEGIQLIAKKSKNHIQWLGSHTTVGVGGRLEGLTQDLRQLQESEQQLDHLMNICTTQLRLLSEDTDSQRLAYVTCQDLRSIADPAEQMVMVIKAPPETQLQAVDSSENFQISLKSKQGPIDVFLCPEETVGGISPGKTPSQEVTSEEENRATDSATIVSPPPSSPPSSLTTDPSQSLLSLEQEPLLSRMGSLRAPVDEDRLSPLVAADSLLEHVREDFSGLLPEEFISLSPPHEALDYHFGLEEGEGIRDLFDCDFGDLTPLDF
Hepatocyte nuclear factor 3-beta (Homo sapiens), sequence (Q9Y261 whole entry, looked up): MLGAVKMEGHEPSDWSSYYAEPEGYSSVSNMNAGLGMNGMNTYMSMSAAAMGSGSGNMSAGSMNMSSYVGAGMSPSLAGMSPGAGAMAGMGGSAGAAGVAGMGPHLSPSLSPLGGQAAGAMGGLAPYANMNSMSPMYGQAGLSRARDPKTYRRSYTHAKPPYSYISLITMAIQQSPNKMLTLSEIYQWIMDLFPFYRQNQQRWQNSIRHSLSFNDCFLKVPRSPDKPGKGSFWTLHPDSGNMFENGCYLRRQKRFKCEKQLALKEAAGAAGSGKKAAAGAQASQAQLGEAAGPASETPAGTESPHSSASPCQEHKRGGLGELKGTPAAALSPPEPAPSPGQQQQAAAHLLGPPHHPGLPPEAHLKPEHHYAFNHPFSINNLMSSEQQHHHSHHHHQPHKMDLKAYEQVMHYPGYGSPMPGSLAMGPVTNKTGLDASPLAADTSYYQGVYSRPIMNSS
Retinoic acid receptor alpha (Homo sapiens), sequence (P10276 whole entry, looked up): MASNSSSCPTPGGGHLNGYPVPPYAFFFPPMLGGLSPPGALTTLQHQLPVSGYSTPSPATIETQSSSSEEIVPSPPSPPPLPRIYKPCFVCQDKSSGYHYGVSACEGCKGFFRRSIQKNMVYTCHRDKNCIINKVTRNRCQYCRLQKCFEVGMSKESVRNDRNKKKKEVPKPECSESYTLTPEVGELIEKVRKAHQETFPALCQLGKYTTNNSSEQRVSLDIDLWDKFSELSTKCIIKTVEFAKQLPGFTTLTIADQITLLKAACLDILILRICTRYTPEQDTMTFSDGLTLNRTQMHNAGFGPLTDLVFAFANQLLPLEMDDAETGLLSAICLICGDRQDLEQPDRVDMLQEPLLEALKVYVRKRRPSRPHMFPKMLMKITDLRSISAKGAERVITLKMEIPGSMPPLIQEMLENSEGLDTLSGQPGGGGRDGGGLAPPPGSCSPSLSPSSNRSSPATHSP

CCCCOC(=O)c1ccccc1C(=O)O
not listed: [16] | [17] | [18]
inactive: all other assays above

C[Si](Cn1cncn1)(c1ccc(F)cc1)c1ccc(F)cc1
active: [16] 48.7 µM | [4] 50 µM | [8] 83.2 µM | [10] 50 µM
not listed: [6] | [18]
inactive: all other assays above

CCCOc1nn(C(=O)NS(=O)(=O)c2ccccc2C(=O)OC)c(=O)n1C
not listed: [16] | [17]
inactive: all other assays above

COc1cccc(C(=O)NN(C(=O)c2cc(C)cc(C)c2)C(C)(C)C)c1C
active: [5] 13.1 µM | [13] 12.9 µM
not listed: [16] | [17]
inactive: all other assays above

CCc1cccc(C)c1N(C(=O)CCl)C(C)COC (configuration not stated)
active: [4] 9.57 µM
not listed: [16]
inactive: all other assays above

CC1(C(=O)Nc2ccc(O)c(Cl)c2Cl)CCCCC1
active: [1] 10 µM | [4] 30 µM | [10] 32.2 µM
not listed: [6] | [16] | [18]
inactive: all other assays above

CC(Oc1cccc(Cl)c1)C(=O)O (configuration not stated)
not listed: [16] | [18]
inactive: all other assays above

FC(F)C(F)(F)OCC(Cn1cncn1)c1ccc(Cl)cc1Cl (configuration not stated)
active: [1] 23.2 µM | [3] 33.3 µM | [6] 13 µM | [10] 50 µM | [17] 50 µM
not listed: [16] | [18]
inactive: all other assays above
